IL1B secr inh: inhibitors of inflammasome signaling (IL-1 beta secretion) | hit rate 4.7% among 360,000 | activity change, % at 57.5 µM | AID 743279 | THP-1 LPS/ATP IL-1B secretion, AlphaLISA, 16 h; hits give low values; in the data active = activity change below about -50%; inconclusive = mostly about -30% to -49%
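THP-1 cells pretreated 1 hr with compounds (up to 57.5 uM final), then stimulated with LPS (250 ng/mL final) plus ATP (1.25 mM final); secreted IL-1B measured by AlphaLISA after 16 hr, decreased signal indicating inhibition.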
HT1080NT lethal: kills 2HG-producing HT-1080-NT fibrosarcoma cells; HT-1080-NT fibrosarcoma viability, CellTiter-Glo ATP luminescence, 48 h; Potency, µM (top dose mostly 46.1 µM), inactives show at the top dose activity, negative = less viability, hits mostly cytotoxic; hit rate 1.6% among 360,000; AID 686970;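 also: NT is the 2HG producing partner of a matched IDH1 knockdown line; potency is read from the fitted curve at half-maximal effect; 0% = DMSO-treated cells and -100% = media-only wells without cells; nearly all actives have a fitted effect of over 55% in size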
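Viability of the 2HG-overproducing fibrosarcoma line after 48 hours of compound exposure at 37 degrees C was determined by luminescence with CellTiter-Glo, and concentration-effect curves were then fitted and categorized.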
DT40 TDP1 CPT: DT40-hTDP1 cell growth loss with CPT; Potency, µM (doses to about 46.2 µM), for inactives: at the highest dose activity change, negative = growth inhibition, usual class: inhibitors; hit rate 12% among 420,000; AID 686979; chicken DT40 Tdp1-/-;hTDP1 cells + 20 nM CPT, ATP luminescence, 48 h; also: potency is read from the fitted curve at half-maximal effect; nearly all actives have a fitted effect of over 55% in size
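Chicken DT40 Tdp1-/- cells stably complemented with human TDP1 were seeded at 400 cells/well in medium containing 20 nM camptothecin, exposed to pin-transferred compounds, and grown at 37 °C for at least 48 hr. Viability was read as ATP luminescence.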
TDP1 cell noCPT: qHTS for Inhibitors of human tyrosyl-DNA phosphodiesterase 1 (TDP1): qHTS in cells in absence of CPT | AID 686978, 2013 | DT40 Tdp1-/- hTDP1 cells, no CPT, ATP luminescence, 48 h | hit rate 15% among 420,000 | Potency, µM (series often up to 46.2 µM), inactives show at the highest dose activity change, negative = growth inhibition, most hits filed as inhibitors; also: potency is read from the fitted curve at half-maximal effect; nearly all actives have a fitted effect of over 55% in size
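Camptothecin absent (DMSO only). Human TDP1-complemented DT40 knockout cells, 400 cells/well, 37 °C for minimum 48 hr; ATP measured via CellTiter-Glo, 30 min dark incubation, luminescence.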
uPA generation: inhibitors of cell surface uPA generation | cell surface uPA generation assay, qHTS | Potency, µM (highest dose often 38.3 µM), inactives show top-dose activity change, negative = inhibition, actives largely listed as inhibitors | hit rate 0.31% among 330,000 | AID 540303; active = well fitted inhibition curve with a large enough effect; inconclusive = small, poorly fitted or top-dose-only effect; inactive = no such curve, though single readings can be large or run the other way; tested in mouse RAW 264.7 cells; also: potency is read from the fitted curve at half-maximal effect; nearly all actives have a fitted effect of over 55% in size
HT1080 IDH1KD tx: HT-1080 IDH1 knockdown cell toxicity (counter line) | Potency, µM (highest dose often 46.1 µM), for inactives: top-dose activity, negative = toxicity, usual class: cytotoxic | HT-1080 IDH1 knockdown viability, ATP luminescence, 48 h | hit rate 2% among 360,000;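 also: potency is read from the fitted curve at half-maximal effect; 0% = DMSO wells and -100% = cell-free medium wells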
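Viability of IDH1-knockdown HT-1080 fibrosarcoma cells was assessed by CellTiter-Glo after 48 h at 37 °C with titrated compound; concentration-effect curves were classified by fit quality and response size.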
Numbers without * were called inactive; ? = inconclusive; · = not tested or not shown. Shown are actives, neighbours in structure and some others; about 19% of the full set was active somewhere. Unless noted, calls follow the shape of the dose curve; as a rule, active = well fitted curve in the direction sought with a large enough effect; inconclusive = small, poorly fitted or top-dose-only effect, or another doubt; inactive = no such curve, though single readings can be large; an effect the other way counts as inactive or inconclusive. Unless noted, % is scaled to controls: 0 for no effect and ±100 for the full control effect.

SMILES | IL1B secr inh | HT1080NT lethal | DT40 TDP1 CPT | TDP1 cell noCPT | uPA generation | HT1080 IDH1KD tx
CCOC(=O)Cn1nc(C)c(NC(=O)COc2ccc(OC)cc2)c1C | 23.8 | 25.4% | -1.3% | -10.5% | 0.8% | 23.7%
Cc1cccc(CS(=O)(=O)c2ncc(Cl)c(C(=O)Nc3nc4ccc(F)cc4s3)n2)c1 | · | · | 2.31µM* | 2.31µM* | · | ·
O=C(Nc1nc2cc(Cl)ccc2s1)C1CCCN(S(=O)(=O)c2cccc3cccnc23)C1 (configuration not stated) | -19.5 | -3.5% | 20.6µM* | 16.4µM* | 12.6µM* | ?
COc1ccc(NC(=O)C(=O)NCC(c2cccnc2)N2CCc3ccccc32)cc1OC (configuration not stated) | · | · | ? | 20.6µM* | · | ·
N#Cc1ccc(CN2CCN(C(=O)Cn3nc(C(N)=O)c4ccccc4c3=O)CC2)cc1 | -7.6 | -1.6% | -19.6% | -28.3% | -3.3% | -5.4%
COc1ccc(C(=O)c2ccc(Cl)cc2Cl)cc1 | 15.8 | -3.4% | -26.6% | ? | -3.4% | -2.5%
CC1C(O)=C(c2nc3ccccc3[nH]2)C(=N)N1c1ccccc1 (configuration not stated) | 11.4 | ? | ? | 20.6µM* | ? | ?
CCOC(=O)C1=CCN(S(=O)(=O)c2ccccc2F)C1c1cccc(Cl)c1 (configuration not stated) | 52.8 | -3.1% | ? | ? | · | -1.1%
COc1ccc2cc3cc(C(=O)NCCCN4CCOCC4)oc3nc2c1 | -8.8 | 6.4% | -25.9% | ? | -6.2% | 8.4%
Cc1ccc(S(=O)(=O)c2cccc(S(=O)(=O)N3CCCC3)c2)cc1S(=O)(=O)N1CCCC1 | -14.0 | ? | 20.6µM* | 18.4µM* | · | -27.2%
CCc1nnc2c(NCc3cccc(OC)c3)nc3ccccc3n12 | · | · | -26.3% | ? | · | ·
CCOC(=O)c1ccc(NC(=O)c2oc3c(c2C)-c2nn(Cc4ccccc4Cl)cc2CC3)cc1 | · | · | 20.6µM* | 20.6µM* | · | ·
C[C@@H](O)[C@H]1C(=O)N2C(C(=O)O)=C(S[C@@H]3CN[C@H](CNS(N)(=O)=O)C3)[C@H](C)[C@H]12 | · | · | ? | -60.5% | · | ·
COc1ccc(S(=O)(=O)Cc2ccc(C(=O)NC3CCCCCC3)o2)cc1 | -5.0 | 18.8% | 14.6µM* | ? | -2.1% | -1.5%
NC(=S)Nc1nc2ccccc2s1 | 0.0 | -1.3% | 2.59µM* | 4.11µM* | -1.5% | 14.6µM*
Cc1cc(OCC(=O)Nc2cc(-c3nn4c(C)nnc4s3)ccc2C)ccc1Cl | 3.5 | 1.5% | 4.11µM* | ? | 11.1% | 10.4%
COc1ccc(N2CCN(CCCNC(=O)c3ccc(CS(=O)(=O)c4ccc(Cl)cc4)o3)CC2)cc1 | -6.0 | -2.9% | ? | 20.6µM* | ? | -2.2%
Cc1cccc(NC(=O)c2cnn(-c3ccccc3)c2-n2cccc2)c1C | · | · | 16.4µM* | ? | · | ·
CCOC(=O)Cn1c(=O)n(C2CCCCC2)c2nc(-c3cccc(C)c3)nc(C(N)=O)c21 | · | · | ? | -6.0% | · | ·
COc1ccc(-c2nc3sc(CCNC(=O)C(=O)Nc4ccc(C)c(F)c4)c(C)n3n2)cc1 | · | · | 18.9% | 0.6% | · | ·
Cc1ccc(CN2CC(C(=O)N3CCN(c4ccccc4Cl)CC3)CC2=O)cc1 (configuration not stated) | -58.2* | 5.2% | ? | ? | -7.9% | 5.6%
CC[n+]1c(/C=C(\C)Nc2ccccc2)sc2ccccc21 | -80.2* | -13.2% | 10.3µM* | 18.4µM* | -4.9% | -16.1%
CN(CC(CC(=O)Nc1nncs1)c1ccccc1)S(=O)(=O)c1ccc(Br)cc1 (configuration not stated) | 31.9 | -2.5% | 16.4µM* | ? | 16.6% | -0.3%
CC(=O)Nc1ccc(S(=O)(=O)N2CCN(c3cc(C)ccc3C)CC2)cc1 | 4.1 | -20.8% | 16.4µM* | ? | -6.1% | -12.5%
COc1ccc(CCC(=O)OCC(=O)NC2CCCC2)cc1OC | -5.9 | 14.1% | 5.4% | -0.7% | · | 11.9%
SMILES | IL1B secr inh | HT1080NT lethal | DT40 TDP1 CPT | TDP1 cell noCPT | uPA generation | HT1080 IDH1KD tx
Cc1ccc(Cl)cc1NC(C#N)c1ccccc1 (configuration not stated) | -3.0 | -7.9% | 0.6% | ? | 0.6% | -10.8%
CC(C)c1cc(Cn2c3ccccc3c(=O)n2C(C)Cn2cc(CCc3ccccc3)nn2)on1 (configuration not stated) | -11.6 | 11.7% | -8.5% | -27.3% | · | 9.5%
O=C(Nc1cc(Cl)cc(Cl)c1)c1coc(=O)c(Br)c1 | · | -0.5% | 1.64µM* | 11.6µM* | -4.8% | 1.8%
Cc1nnc(SCC(=O)Nc2ccc(N(C)C)cc2)[nH]c1=O | · | · | -29.9% | ? | · | ·
COc1ccc(-c2nc3sc(CCNC(=O)c4ccc(Br)o4)c(C)n3n2)cc1 | · | · | 16.4µM* | 16.4µM* | · | ·
CCOc1ccccc1N1CCN(C(=O)c2ccc3[nH]c4c(c3c2)CCCC4)CC1 | ? | ? | 20.6µM* | ? | 3.3% | ?
C[C@H]1CN([C@@H](C)CO)S(=O)(=O)c2ccc(Br)cc2O[C@H]1CN(C)C(=O)Nc1ccccc1F | -15.6 | -1.3% | -7.2% | -6.1% | · | 3.2%
COC(=O)c1ccc(N2CCOCC2)c(NC(=O)c2ccc3c(c2)OCO3)c1 | -3.7 | 3.9% | -5.0% | ? | -8.5% | 0.3%
C=C(C)CN(CC)C(=O)CSc1ccc(S(=O)(=O)N2CCN(C)CC2)cn1 | 0.1 | -2.0% | -21.7% | -27.1% | 0.2% | -0.3%
O=C(NCCCN1CCCC1=O)C(=O)NCC1OCCN1S(=O)(=O)c1ccc(Cl)cc1 (configuration not stated) | 0.0 | 0.2% | 0.7% | -3.2% | -1.1% | 1.0%
COc1ccc([N+](=O)[O-])c(OC)c1C(=O)NC(=O)Nc1c(F)c(F)c(F)c(F)c1F | 23.7 | -7.5% | -27.0% | ? | -22.9% | 0.2%
CCCCNC(=O)c1cccnc1SCC(=O)Nc1ccccc1OC | 3.2 | -1.6% | -13.0% | -25.0% | -1.6% | -15.0%
COc1ccc(-n2cc(-c3ccccc3)c3c(NCCc4ccc(OC)c(OC)c4)ncnc32)cc1 | · | · | 23.1µM* | 20.6µM* | · | ·
O=C(NCc1ccc(F)cc1)c1[nH]c(C(F)(F)F)nc1-c1ccccc1 | 0.0 | -21.7% | -25.6% | ? | · | -15.4%
C/C=C(/C)C(=O)O[C@@H]1Cc2c(ccc3ccc(=O)oc23)OC1(C)C | 21.8 | 13.3% | ? | ? | -16.2% | 11.1%
CCOc1ccc(C(F)(F)F)cc1NC(=O)COc1ccc(C(F)(F)F)cc1[N+](=O)[O-] | -7.8 | 12.7% | -23.9% | 12.1% | -6.3% | 7.2%
COc1ccccc1NC(=O)C1CCN(C(=O)c2sc3nc[nH]c(=O)c3c2C)CC1 | · | · | -9.2% | -11.6% | · | ·

Screening results as filed in PubChem BioAssay.
